Values joined by “and” are separate entries in the source; they are usually repeats but may differ in a detail not shown here. Equal entries are not always repeated. In all, about 5,500 compounds went through this assay and about 2,000 (36%) were called active. Roughly 18% stayed inconclusive and do not appear here. No stated cut-off is given here; in the data, active means normalized growth mostly below about 0.91 (no sharp cut-off); inconclusive means no clear call, values can overlap the other calls; inactive means mostly above about 0.92. The list shows a part of the results.
Assay: chemical genetic growth profiling, strain panel (AID 1159580);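 further: tested at 20 µM; growth read once vehicle control cultures reached saturation at 30 °C; 1 = growth at the plate median or of vehicle wells; lower values mean less growth of the strain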
Conditions: S. cerevisiae deletion strains, growth OD

Measured: normalized growth

O=C(O)CCCCCCCC(=O)O
inactive: locus YAL013W, strain DEP1, hits give low values 0.991 | locus YAL021C, strain ccr4, hits give low values 1.02 | locus YAL026C, strain drs2, hits give low values 1.04 | locus YAL030W, strain snc1, hits give low values 1.02 | locus YAL040C, strain CLN3, hits give low values 1.01 | locus YBL061C, strain skt5, hits give low values 1.01 | locus YBR009C, strain hhf1, hits give low values 1.01 | locus YBR021W, strain FUR4, hits give low values 0.999 | locus YBR023C, strain chs3, hits give low values 1.01 | locus YBR171W, strain sec66, hits give low values 1.03 | locus YBR229C, strain ROT2, hits give low values 0.956 | locus YBR231C, strain swc5, hits give low values 1.01 | locus YBR279W, strain paf1, hits give low values 0.991 | locus YCL011C, strain gbp2, hits give low values 1.02 | locus YCL016C, strain dcc1, hits give low values 1.03 | locus YCL029C, strain bik1, hits give low values 0.969 | locus YCL069W, strain vba3, hits give low values 1.02 | locus YCR088W, strain abp1, hits give low values 1.02 | locus YDL005C, strain med2, hits give low values 0.986 | locus YDL035C, strain GPR1, hits give low values 0.994 | locus YDL040C, strain nat1, hits give low values 0.999 | locus YDL074C, strain BRE1, hits give low values 0.982 | locus YDL101C, strain DUN1, hits give low values 0.981 | locus YDL134C, strain PPH21, hits give low values 0.96 | locus YDL185W, strain tfp1, hits give low values 0.982 | locus YDL192W, strain arf1, hits give low values 0.984 | locus YDR001C, strain nth1, hits give low values 1.03 | locus YDR069C, strain doa4, hits give low values 1 | locus YDR101C, strain arx1, hits give low values 0.991 | locus YDR137W, strain rgp1, hits give low values 0.99 | locus YDR150W, strain NUM1, hits give low values 0.974 | locus YDR159W, strain sac3, hits give low values 0.997 | locus YDR162C, strain NBP2, hits give low values 0.994 | locus YDR195W, strain ref2 0.997 | locus YDR297W, strain sur2, hits give low values 0.996 | locus YDR318W, strain mcm21, hits give low values 0.981 | locus YDR334W, strain swr1, hits give low values 1 | locus YDR335W, strain msn5, hits give low values 1 | locus YDR363W, strain ESC2, hits give low values 0.994 | locus YDR388W, hits give low values 0.98 | locus YDR392W, strain spt3, hits give low values 1.04 | locus YDR502C, strain sam2, hits give low values 0.986 | locus YEL003W, strain gim4, hits give low values 1.02 | locus YEL037C, strain rad23, hits give low values 1 | locus YEL061C, strain CIN8 (second series), hits give low values 1.03 | locus YEL061C, strain CIN8, hits give low values 0.989 | locus YER002W, strain NOP16, hits give low values 1.01 | locus YER015W, strain faa2, hits give low values 1 | locus YER016W, strain bim1, hits give low values 1.02 | locus YER110C, hits give low values 0.971 | locus YER111C, strain swi4, hits give low values 1.01 | locus YER155C, strain BEM2 (second series), hits give low values 1.07 | locus YER155C, strain BEM2, hits give low values 1 | locus YER167W, strain BCK2, hits give low values 1.02 | locus YFR010W, strain ubp6, hits give low values 1.01 | locus YGL078C, strain dbp3, hits give low values 0.983 | locus YGL086W, strain mad1, hits give low values 1 | locus YGL167C, strain pmr1, hits give low values 1.02 | locus YGL173C, strain kem1, hits give low values 1.02 | locus YGL227W, strain vid30, hits give low values 1.02 | locus YGL240W, strain doc1, hits give low values 1.01 | locus YGL248W, strain PDE1, hits give low values 0.992 | locus YGL253W, strain hxk2, hits give low values 1.02 | locus YGR078C, strain PAC10, hits give low values 0.99 and 1.01 | locus YGR135W, strain pre9, hits give low values 0.988 | locus YGR229C, strain SMI1, hits give low values 1 and 0.991 | locus YGR252W, strain gcn5, hits give low values 0.961 | locus YHR013C, strain ard1, hits give low values 1.04 | locus YHR027C, strain rpn1, hits give low values 1 | locus YHR030C, strain SLT2, hits give low values 0.993 and 0.979 | locus YHR079C, strain IRE1 (second series), hits give low values 0.988 | locus YHR079C, strain IRE1, hits give low values 0.982 | locus YHR094C, strain hxt1, hits give low values 0.995 | locus YHR129C, strain ARP1, hits give low values 0.96 | locus YHR142W, strain chs7, hits give low values 1.05 | locus YHR200W, strain rpn10, hits give low values 0.991 | locus YIL066C, strain RNR3, hits give low values 0.976 | locus YIL073C, strain SPO22, hits give low values 0.952 | locus YIL125W, strain kgd1, hits give low values 0.999 | locus YIR030C, strain dcg1, hits give low values 0.986 | locus YJL092W, strain hpr5, hits give low values 1.03 | locus YJL095W, strain BCK1 (second series), hits give low values 1.01 | locus YJL095W, strain BCK1, hits give low values 1.03 and 0.992 | locus YJL115W, strain asf1, hits give low values 1.01 | locus YJL129C, strain trk1, hits give low values 1.01 | locus YJL134W, strain LCB3, hits give low values 0.991 | locus YJL154C, strain vps35, hits give low values 1.03 | locus YJL164C, strain tpk1, hits give low values 1.03 | locus YJL166W, strain qcr8, hits give low values 1.02 | locus YJL168C, strain set2, hits give low values 0.99 | locus YJL187C, strain SWE1 (second series), hits give low values 0.976 | locus YJR043C, strain POL32, hits give low values 0.994 | locus YJR066W, strain TOR1, hits give low values 0.965 | locus YJR075W, strain HOC1, hits give low values 0.985 and 0.983
